The campaign covered roughly 310,000 compounds. About 14,000 (4.5%) showed an effect of 50% or more. Effects have a minus sign here. Only a selection was taken, and strong results are over-represented in it overall.
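Also: peak tail current of the secondary pulse compared with the same well before compound.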

The target of the experiment is human ether-à-go-go-related gene (hERG) potassium channel (human, UniProt Q12809). In words: primary screen, population patch clamp on CHO cells stably expressing hERG; higher = less effect of the substance.
Chain of human ether-à-go-go-related gene (hERG) potassium channel (Q12809 whole entry, looked up): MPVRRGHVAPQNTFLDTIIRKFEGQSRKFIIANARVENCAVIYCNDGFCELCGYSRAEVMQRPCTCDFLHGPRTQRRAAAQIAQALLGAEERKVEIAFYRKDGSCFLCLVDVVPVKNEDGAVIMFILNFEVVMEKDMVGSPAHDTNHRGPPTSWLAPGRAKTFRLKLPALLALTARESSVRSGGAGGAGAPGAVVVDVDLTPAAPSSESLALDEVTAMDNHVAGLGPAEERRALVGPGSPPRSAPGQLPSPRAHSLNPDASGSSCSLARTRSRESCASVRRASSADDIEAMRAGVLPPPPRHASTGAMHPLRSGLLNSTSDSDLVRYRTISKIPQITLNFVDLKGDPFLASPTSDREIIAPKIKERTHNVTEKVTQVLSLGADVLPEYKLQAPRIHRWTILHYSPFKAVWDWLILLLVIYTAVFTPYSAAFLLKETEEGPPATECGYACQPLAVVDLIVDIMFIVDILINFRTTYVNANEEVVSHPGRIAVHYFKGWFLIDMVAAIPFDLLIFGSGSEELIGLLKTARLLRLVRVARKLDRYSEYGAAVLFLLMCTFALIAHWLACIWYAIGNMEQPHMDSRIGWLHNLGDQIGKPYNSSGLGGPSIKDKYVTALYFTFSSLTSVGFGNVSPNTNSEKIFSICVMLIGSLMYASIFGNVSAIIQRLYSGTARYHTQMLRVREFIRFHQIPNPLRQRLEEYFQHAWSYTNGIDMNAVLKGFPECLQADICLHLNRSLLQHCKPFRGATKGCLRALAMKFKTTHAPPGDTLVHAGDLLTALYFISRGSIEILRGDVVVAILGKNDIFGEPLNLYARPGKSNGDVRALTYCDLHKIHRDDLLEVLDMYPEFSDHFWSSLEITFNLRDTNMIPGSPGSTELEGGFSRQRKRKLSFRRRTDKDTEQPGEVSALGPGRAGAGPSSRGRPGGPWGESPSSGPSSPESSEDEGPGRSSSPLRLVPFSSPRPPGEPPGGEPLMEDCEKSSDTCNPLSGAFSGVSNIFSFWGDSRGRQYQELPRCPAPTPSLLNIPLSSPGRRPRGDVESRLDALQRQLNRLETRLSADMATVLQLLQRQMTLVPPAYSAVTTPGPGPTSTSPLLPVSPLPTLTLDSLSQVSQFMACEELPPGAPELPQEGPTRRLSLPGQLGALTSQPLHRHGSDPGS
With `Cc1ccc(NC2=C(Cl)C(=O)OC2OC(=O)c2ccco2)cc1` (stereo not shown), the “hERG current change (%, negative = inhibition) at 10uM” value was determined as -42.2%.
Under `COc1ccc(NC(=O)N2CCC(n3cnc4ccccc43)CC2)cc1` stands -28.5%.
Under `Cc1oc(-c2cccc(F)c2)nc1CN1CCCCC1CCn1cccn1` (stereo not shown) stands -73.1%; under `CCN(CC(=O)Nc1ccc(C(=O)OC)cc1)C1CCCCC1`, -1.85%.
Consider `COC(=O)c1ccc(/C=C/c2c(-c3ccc(OC)cc3)oc3ccc(N4CCOCC4)cc23)cc1`, for which the “hERG current change (%, negative = inhibition) at 10uM” value is 25.7%.
Under `C/C=C/C1=CC(=O)C[C@H](c2ccc(Cl)cc2)C1` stands -63.9%; under `COc1ccc2c(c1)c(C(=O)OCCN(C)C)c(C)n2C.Cl`, -1.4%.
As to `COc1cccc(Nc2cc(C)nc3ccccc23)c1`, the “hERG current change (%, negative = inhibition) at 10uM” value is -73.1%.
As for `CSc1cccc(NC(=S)N(CCCN2CCC(C)CC2)Cc2cccs2)c1`, the figure is -72.9%; as for `CN(CCN1CCOCC1)Cc1nc(-c2ccc(Cl)cc2)no1`, -28.1%.
For the compound `CCOC(=O)Cc1c(C)nc2c(-c3ccccc3)c[nH]n2c1=O`, the “hERG current change (%, negative = inhibition) at 10uM” value was 2.48%.
Under `COc1cccc(CN2CCN(Cc3cccc4c3OCO4)CC2CCO)c1` (stereo not shown) stands -23.2%; under `CCOC(=O)C(NC(=O)CC)(Nc1ccc(S(=O)(=O)Nc2ncccn2)cc1)C(F)(F)F` (stereo not shown), 22.5%; under `CCOC(=O)c1cccc(Nc2ncnc3ccccc23)c1.Cl`, -24.9%.
Under `Cc1cc(=O)n(C)c(=O)n1CCCCCCOc1cccc([N+](=O)[O-])c1` stands -69.3%; under `CCCc1cnc(N2CCN(C(=O)c3ccccc3)CC2)nc1`, -57.1%; under `CCc1ccccc1NC(=S)N1CCC(C(=O)c2ccc(F)cc2)CC1`, -63%.
As for `O=[N+]([O-])c1ccc2c(c1)nc1n2CCN(c2ccccc2)C1`, the figure is -26.1%.
Consider `O=C(C1CCCN(Cc2ccncc2)C1)N1CCc2ccccc2C1.O=C(O)C(=O)O` (stereo not shown), for which the “hERG current change (%, negative = inhibition) at 10uM” value was -19.2%.
As for `O=C(N/N=C\c1cccc(Cl)c1)c1ccc(Cn2cccn2)o1`, the figure is -71.2%.
`COC(=O)C1=C(CN2CCN(C)CC2)NC(=O)NC1c1cc(C)ccc1C` (stereo not shown): the “hERG current change (%, negative = inhibition) at 10uM” value was found to be -41%.
Under `N#CCCS(=O)(=O)c1nnnn1-c1ccccc1` stands -18.7%; under `Cc1ccc(NC(=O)N2CCCc3ccccc32)cc1C`, -29.2%.
Consider `Cn1ncc2c(Nc3ccc(Cl)c(Cl)c3)ncnc21`, for which the “hERG current change (%, negative = inhibition) at 10uM” value was found to be 14.5%.
As for `CCC1Oc2ccccc2N(CC(=O)NCCCN2CCCC2)C1=O` (stereo not shown), the figure is 15.9%; as for `O=C(O)c1ccc2c3c(cccc13)C(=O)N(c1cccc3ccccc13)C2=O`, 34.3%.
As for `CCOC(=O)c1ccc(NC(=O)c2cccc(C)c2[N+](=O)[O-])cc1`, the figure is 4.73%.
Under `Cc1ccc(C)c(CN2CCC(CNC(=O)Nc3ccc(Cl)cc3)CC2)c1` stands -68.6%.
Turning to `O=C(NCCN1CCOCC1)c1ccc(CS(=O)(=O)c2c(Cl)cccc2Cl)o1`, the “hERG current change (%, negative = inhibition) at 10uM” value is listed as 0.302%.
Under `COC(=O)[C@@]1(Cc2ccc(F)cc2)[C@H]2c3cc(C(=O)N(C)C)n(CCc4ccccn4)c3C[C@H]2CN1C(=O)c1ccccc1` stands -64.8%; under `O=C(COc1cc2oc(=O)c3c(c2cc1Cl)CCC3)Nc1cccnc1`, 6.03%.
For the compound `COc1ccc(N2CCN(C(=O)Cn3c(=O)c4cccn4c4cccnc43)CC2)cc1`, the “hERG current change (%, negative = inhibition) at 10uM” value came to -15.3%.
For the compound `COc1ccccc1-n1c(O)c(C=NCCN2CCNCC2)c(=O)[nH]c1=O`, the “hERG current change (%, negative = inhibition) at 10uM” value is listed as 14.4%.
Under `CC(C)CNC(=S)N1CCC(c2nc(-c3ccc(F)cc3)no2)CC1` stands -59.1%.
As for `Cc1cc(C)c(C#N)c(N2CCN(CCOc3ccc(Cl)cc3)CC2)n1`, the figure is -33.6%.
Under `CCC1=C([N+](=O)[O-])C(c2ccc3c(c2)OCO3)NC(=O)N1` (stereo not shown) stands 16%; under `CC(=O)c1ccc(Nc2cc(C)nc3c(C)cccc23)cc1`, -36.2%; under `COCCNC(=O)CSc1nc2ccccc2c(=O)n1CC1CCCO1` (stereo not shown), -11.9%.
For the compound `CCOC(=O)C1(CCOC)CCN(Cc2ccncc2)CC1`, the “hERG current change (%, negative = inhibition) at 10uM” value is reported as 8.26%.
Under `Cc1ccccc1CN1CCC(n2nccc2NC(=O)c2cccnc2)CC1` stands -14.6%.
Under `Cn1cc(C(=O)NC2CCCCC2)c(=O)c2cc(S(=O)(=O)N3CCOCC3)ccc21` stands 11.8%; under `CCOC(=O)C1(CCOc2ccccc2)CCN(Cc2ccc(C(=O)OC)cc2)CC1`, -49.9%; under `Cn1c(=O)c(=O)n(C)c2cc(N3CCOCC3)c(NS(=O)(=O)c3ccc(Br)cc3)cc21`, -27%.
Under `Cc1noc(/C=C/N(C)C)c1S(=O)(=O)N1CCCC(C(=O)N2CCc3ccccc32)C1` (stereo not shown) stands 13%; under `Cc1ccc2[nH]c(=O)c(CN(Cc3ccco3)C(=O)c3ccncc3)cc2c1`, -43.4%.
Turning to `O=C(OCc1ccccc1F)c1ccc2c(c1)-c1ccccc1C2=O`, the “hERG current change (%, negative = inhibition) at 10uM” value amounted to 16.4%.
Under `Cc1cccc(NC(=S)NCCN2CCOCC2)c1C` stands 13.9%; under `N#C/C(=C(/O)CN1C(=O)c2ccccc2C1=O)c1nc2ccccc2[nH]1`, 11.6%; under `O=C(CSc1nc(=O)n(CCCN2CCOCC2)c2c1CCCC2)Nc1ccc(F)c(F)c1`, -58%.
As for `COC(=O)c1cccc(NC(=O)Cn2nnc3ccccc32)c1`, the figure is 0.234%; as for `COc1ccc(NC(=O)CSCC(=O)N(C)CC(=O)Nc2c(C)cccc2C)cc1`, -0.574%; as for `Cc1[nH]c2ccccc2c1C(=O)C(C)OC(=O)c1ccc(Cl)nc1` (stereo not shown), -12.9%.
Turning to `Nc1cc([N+](=O)[O-])ccc1O`, the “hERG current change (%, negative = inhibition) at 10uM” value was 6.95%.
As for `O=C(CNS(=O)(=O)c1ccc(F)cc1)N1CCCC1`, the figure is 12%.
Under `c1ccc2c(c1)OCC(CNc1ncnc3sccc13)O2` (stereo not shown) stands -20.9%.
Under `CCCc1cc(NCCN(C)C)n2c(nc3ccccc32)c1C#N` stands -7.73%; under `CC(C)C(=O)N1CCN(c2ccccc2NC(=O)COc2ccc(C3CCCCC3)cc2)CC1`, -4.96%.
Regarding `Cc1cc(Br)ccc1NC(=O)c1ccco1`, the “hERG current change (%, negative = inhibition) at 10uM” value was found to be 0.934%.
